# Sampled rows, rich in hits. Any-hit rate of the full collection: about 4%.
# GDH-TPI counter: inhibits GDH-TPI coupling enzymes, artifact for Mtb FBA screen | GDH-TPI coupled enzyme counterscreen, NADH absorbance | inhibition, % at 4.8 µM | 360,000 compounds, 1.2% hits; in the data active = inhibition above about 30%;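 note: 0% = DMSO wells and 100% = wells lacking the enzyme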
# RecA intein inh: blocks M. tuberculosis RecA intein splicing; P9WHJ3; cell-free RecA intein splicing, fluorescence; inhibition, % (test concentration not listed); 290,000 compounds, 0.75% hits; in the data active = inhibition above about 30%; inconclusive = no clear call, values can overlap the other calls;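 note: 0% = vehicle wells and 100% = reference inhibitor control wells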
# FBA Mtb inh: inhibitors of M. tuberculosis fructose-bisphosphate aldolase; purified M. tuberculosis FBA, fluorescence read-out; inhibition, % at 1 µM; 360,000 compounds, 2.3% hits; AID 588726; in the data active = inhibition above about 27%;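 note: 0% = vehicle and 100% = reference inhibitor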
# Mtb bLac sens: beta-lactam sensitization of Mtb H37Rv. inhibition, % at 25 µM. M. tuberculosis H37Rv growth with meropenem, percent inhibition. 330,000 compounds, 0.27% hits; call rule not given here;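 note: growth measured after seven days incubation then overnight dye step; 0% = bacteria only wells and 100% = bacteria with antibiotic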
# Rv3671c inh: inhibitors of M. tuberculosis serine protease Rv3671c | P9WHR9 | inhibition, % at 5.96 µM | 320,000 compounds, 0.048% hits; in the data active = inhibition above about 38%;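 note: extracellular domain of Rv3671c used as enzyme; 0% = enzyme with DMSO and 100% = no enzyme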
# UGM FP inh: blocks M. tuberculosis UGM enzyme | 320,000 compounds, 0.06% hits | AID 504406 | inhibition, % at 10 µM | purified UGM, fluorescence polarization probe displacement | P9WIQ1; in the data active = inhibition above about 10%, passing the limit was not always enough; inconclusive = no clear call, values can overlap the other calls
# Target sequence (P9WIQ1 whole entry, looked up): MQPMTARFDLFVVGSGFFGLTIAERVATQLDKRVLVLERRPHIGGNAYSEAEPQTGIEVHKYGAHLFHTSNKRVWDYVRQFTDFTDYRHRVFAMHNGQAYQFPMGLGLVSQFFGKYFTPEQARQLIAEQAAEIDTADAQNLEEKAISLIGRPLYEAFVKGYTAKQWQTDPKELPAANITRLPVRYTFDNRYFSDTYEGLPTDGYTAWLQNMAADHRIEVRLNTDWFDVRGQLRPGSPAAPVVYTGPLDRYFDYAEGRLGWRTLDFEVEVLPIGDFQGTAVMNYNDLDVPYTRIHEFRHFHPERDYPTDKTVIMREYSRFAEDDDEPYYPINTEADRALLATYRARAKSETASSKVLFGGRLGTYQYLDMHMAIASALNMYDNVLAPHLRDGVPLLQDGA
# The depositor's hits bear a star; ? = inconclusive; · = no result given; + = active, no number.
SMILES,GDH-TPI counter,RecA intein inh,FBA Mtb inh,Mtb bLac sens,Rv3671c inh,UGM FP inh
O=C(/C=C/c1cccc([N+](=O)[O-])c1)c1ccc([N+](=O)[O-])o1,40.6*,6.4,4.0,100.1,0.2,0.3
Cc1ccc(NC(=O)CNC2CCCCC2)cc1Cl,5.5,3.6,1.3,19.1,-0.3,2.1
C=Cc1ccc(CC2(C)C(=O)Nc3ccc(-c4cccnc4)cc32)cc1 (stereo not drawn),11.5,·,-3.1,·,·,·
CC(=O)Nc1ccc2nc(NC(=O)COc3ccccc3C)sc2c1,-3.8,0.7,2.2,-2.5,-18.5,-0.9
COC(=O)c1c(N)n(-c2ccc(NC(C)=O)cc2)c2nc3ccccc3nc12,18.9,-71.3,108.9*,-7.6,-6.8,-0.6
Cc1cccc(NC(=O)C(=O)NCC2CCCN2S(=O)(=O)c2cccs2)c1 (stereo not drawn),2.6,·,0.4,·,·,·
COc1ccc(Cn2nnnc2C(c2cc3ccc(OC)cc3[nH]c2=O)N2CCCCCC2)cc1 (stereo not drawn),34.0*,-4.1,9.7,-15.4,-7.1,1.6
CC(=O)Nc1ccc2c(CN3C(=O)NC(C)(c4ccc(C)cc4)C3=O)cc(=O)oc2c1 (stereo not drawn),7.0,-3.8,132.0*,1.9,-6.6,-2.9
COc1ccc(C2CC(c3cccs3)n3nc(N)nc3N2)cc1 (stereo not drawn),23.8,-7.2,134.6*,3.1,4.3,1.9
CCN(CC)CCNC(=O)C(C)c1nn(C)c(=O)c2ccccc12 (stereo not drawn),3.4,1.0,2.4,-10.9,-4.5,1.7
COCC(=O)Nc1ccc(-c2cn3cccnc3n2)cc1,24.9,-5.2,+,-18.9,-5.1,-1.4
CC(=O)Oc1c(-c2ccco2)oc2ccccc2c1=O,43.9*,-97.5,22.2,95.3,5.2,-7.5
O=C(c1cc(S(=O)(=O)N2CCOCC2)ccc1F)N1CCc2ccccc21,4.8,·,2.0,-1.4,-5.4,-1.0
CC(=O)c1ccc(N/N=C(/C(N)=O)C2=NC(C)(C)Cc3ccccc32)cc1,34.6*,3.6,-2.7,5.8,-4.9,-3.4
COc1ccc(NCC(=O)N/N=C/C=C\c2ccccc2)cc1,31.3*,-10.3,-1.3,?,-8.3,-1.7
COc1cccc2sc(Nc3nc4ccc(NC(C)=O)cc4s3)nc12,25.1,-19.1,88.5*,11.2,-4.6,1.7
COc1cc(NC(=O)CCS(=O)(=O)c2ccc3c(c2)n(C)c(=O)c(=O)n3C)cc(OC)c1,11.9,-0.1,1.2,3.5,-0.8,-1.2
COc1cccc2cc(-c3ccccc3)c(=O)oc12,-1.0,0.3,3.3,1.4,-11.8,0.8
COc1ccccc1NC1=C(Cl)C(=O)OC1OC(=O)c1ccco1 (stereo not drawn),1.3,40.8*,1.2,-7.4,-11.3,6.4
Cn1c(NNC(=O)/C=C/c2ccc3c(c2)OCO3)cc(=O)n(C)c1=O,39.2*,·,9.6,1.7,-23.9,0.4
O=C(CNC(=O)c1cccs1)N=Nc1c(O)[nH]c2ccc([N+](=O)[O-])cc12,34.5*,16.4,-2.2,-3.1,4.3,2.2
CC(=O)Cc1nsc(NC(=O)c2oc(-c3ccccc3Cl)cc2C)n1,56.2*,0.8,5.5,2.5,-28.2,-1.5
COCCN(CC(=O)Nc1cccc(C)c1C)C(=O)c1ccc(-n2cccn2)cc1,2.7,·,-2.4,-2.2,-0.6,2.3
C=CCn1c(O)c(N=NC(=S)Nc2ccc(OC)c(Cl)c2)c2ccccc21,45.7*,15.4,0.1,3.6,6.6,2.4
COc1ccc2cc(/C=C/C(=O)N3CCN(CC(=O)N4CCCCCC4)CC3)ccc2c1,13.8,·,30.1*,6.9,-0.2,7.5
SMILES,GDH-TPI counter,RecA intein inh,FBA Mtb inh,Mtb bLac sens,Rv3671c inh,UGM FP inh
O=C1C2C3C=CC(C3)C2C(=O)N1CNc1ccc(O)cc1 (stereo not drawn),·,61.9*,·,-4.9,-11.0,1.2
COc1cc(C)nc(Nc2nc(C)c(C(C)=O)s2)n1,34.8*,3.4,-3.1,10.9,-17.8,2.2
Cc1ccc(C)c(CNS(=O)(=O)c2c(C)[nH]c(C)c2C(=O)N2CCCCC2)c1,-2.6,-0.8,-6.0,-1.9,1.0,-1.9
CCOC(=O)c1c[nH]c(=S)n(-c2ccccc2)c1=O,38.8*,-2.6,-4.2,-4.7,0.4,0.5
CCN(CC1CCCO1)C(=O)C1CCN(C2CCN(Cc3ccccc3C)CC2)CC1 (stereo not drawn),24.7,-0.4,1.4,3.4,-8.5,0.1
CCCn1c(SCC(=O)Nc2nonc2C)nnc1-c1ccoc1C,-1.2,·,+,-2.3,-0.3,0.0
Cc1ccc(OCC(=O)NC(=S)Nc2ccc(Br)cn2)cc1,3.7,-0.6,-1.1,42.2,1.6,0.7
CCC1CCCCN1C(=O)COc1ccc2c3c(c(=O)oc2c1)CCC3 (stereo not drawn),9.1,·,23.2,-1.7,1.9,-1.3
CC(NC(=O)COC(=O)c1ccccc1SCC(=O)N1CCCC1)c1ccccc1 (stereo not drawn),11.7,2.5,5.2,-4.1,-3.0,0.5
Cc1cccc(Nc2ncc3c(n2)CC(c2ccco2)CC3=O)c1 (stereo not drawn),26.4,0.5,-0.4,62.8,-20.8,-3.3
Cn1c(=O)c2c(ncn2CC(=O)OCC(=O)NNC(=O)c2ccc(Cl)cc2)n(C)c1=O,8.4,·,-0.3,-7.5,4.6,3.3
CCCc1[nH]nc2c1C(c1ccc(OC)c(Cn3nnc4ccccc43)c1)C(C#N)=C(N)O2 (stereo not drawn),9.2,69.8*,-3.6,3.0,-2.0,0.3
CC(NC(=O)c1cccs1)c1ccc(Br)cc1 (stereo not drawn),6.2,0.5,0.3,-1.5,3.6,-0.2
CC1(C)CC(=O)C(C=Nc2ccc(O)cc2)=C(O)C1,13.9,-6.2,-3.2,-8.5,-0.7,1.0
Cc1cc(C(F)(F)F)c2c(C)nn(CCc3nn[nH]n3)c2n1,-7.6,-0.4,25.9,-3.7,-0.7,4.4
COc1ccc(OC)c(C2/C(=C(/O)c3ccccc3)C(=O)C(=O)N2Cc2ccco2)c1 (stereo not drawn),11.9,1.3,-1.8,-1.9,1.6,1.2
O=C(/C=C/c1ccc(O)c(O)c1)OC1C(O)CC(OC(=O)/C=C/c2ccc(O)c(O)c2)(C(=O)O)CC1O (stereo not drawn),24.8,-4.4,-2.5,5.5,-8.6,1.2
Cc1cc(C(C)(C)C)cc(S(=O)(=O)Nc2ccc(O)c(C(=O)O)c2)c1C,4.7,0.0,1.2,·,-2.9,17.0*
CCCNC(=O)c1c(N)n(-c2ccc3c(c2)OCO3)c2nc3ccccc3nc12,5.8,0.6,-2.0,-7.1,-3.5,-0.4
CCN(CC(=O)Nc1ccc(NC(C)=O)cc1)C(=O)CC1OC(=O)c2ccccc21 (stereo not drawn),-5.2,-0.4,2.0,-6.0,2.7,-1.1
COc1ccc(-c2cc(C(=O)Nc3cc(C)on3)no2)cc1,·,8.0,·,-1.2,-1.9,0.6
CC(=O)Oc1cc(OC(C)=O)c2c(=O)c(-c3ccc4c(c3)OCCCO4)c(C)oc2c1,11.6,5.5,26.8,-13.0,-0.9,0.9
COc1ccc(Cc2nnc(N/N=C(\C)c3ccccc3)[nH]c2=O)cc1OC,3.9,-1.8,0.1,-4.3,0.0,5.6
Cc1nn(Cc2ccccc2)c(C)c1CNC(=O)[C@H](C)N=C1NS(=O)(=O)c2ccccc21,13.1,·,2.8,11.3,-3.4,0.5

# Screening results: PubChem, several laboratories
